Screens: PubChem, several laboratories
Most compounds without a hit are left out; they make up all but 4.5% or so of the library.
Jurkat NFkB inh – inhibitors of induced NF-kB luciferase reporter, primary screen, TCR NF-kB activation inhibitor project, cell-based, luminescence, uHTS; Jurkat, PMA/ionomycin-induced NF-kB luciferase reporter; inhibition, % at 4 µM; 330,000 tested, 0.53% active; AID 435003, 2010; in the data active means inhibition above about 50%
697 NFkB inh – inhibitors of PMA/ionomycin-induced NF-kB reporter, 697 cells, primary screen, B-cell NF-kB inhibitor project, cell-based, luminescence, uHTS. 697 B-cell NF-kB luciferase reporter, 16 h. inhibition, % at 4 µM. 330,000 tested, 0.33% active; in the data active means inhibition above about 35%
Gli-Sufu block – Gli-Sufu pathway antagonists, primary screen, luciferase luminescence, Sufu-KO-LIGHT cells, uHTS; Sufu-KO-LIGHT fibroblasts, Gli luciferase reporter luminescence; inhibition, % at 5 µM; AID 588413, 2011; 340,000 tested, 0.74% active;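 active means inhibition above about 55%, limit read from the data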
Mdm2 MdmX PPI – inhibitors of human Mdm2-MdmX association, primary screen, cell-based, luminescence, split luciferase, SaOS-2, uHTS; SaOS-2 split-luciferase Mdm2/MdmX complementation; inhibition, % at 8 µM; 330,000 tested, 3% active;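 active means inhibition of at least 50% at 8 µM in the primary screen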
Target sequence (O15151 whole entry, looked up): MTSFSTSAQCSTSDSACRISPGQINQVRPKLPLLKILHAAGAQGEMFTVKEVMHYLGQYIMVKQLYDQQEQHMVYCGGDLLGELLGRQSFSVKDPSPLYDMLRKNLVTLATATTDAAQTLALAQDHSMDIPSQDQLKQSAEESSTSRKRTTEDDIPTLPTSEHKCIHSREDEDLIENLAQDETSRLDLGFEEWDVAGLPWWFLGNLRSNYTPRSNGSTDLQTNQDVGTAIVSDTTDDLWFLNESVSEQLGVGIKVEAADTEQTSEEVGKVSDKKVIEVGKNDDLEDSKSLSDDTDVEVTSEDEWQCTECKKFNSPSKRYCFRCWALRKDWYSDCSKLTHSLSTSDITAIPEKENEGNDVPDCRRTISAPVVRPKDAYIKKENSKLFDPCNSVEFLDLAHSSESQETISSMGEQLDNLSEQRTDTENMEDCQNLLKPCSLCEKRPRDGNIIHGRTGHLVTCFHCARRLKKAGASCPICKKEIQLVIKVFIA
Target sequence (Q00987 whole entry, looked up): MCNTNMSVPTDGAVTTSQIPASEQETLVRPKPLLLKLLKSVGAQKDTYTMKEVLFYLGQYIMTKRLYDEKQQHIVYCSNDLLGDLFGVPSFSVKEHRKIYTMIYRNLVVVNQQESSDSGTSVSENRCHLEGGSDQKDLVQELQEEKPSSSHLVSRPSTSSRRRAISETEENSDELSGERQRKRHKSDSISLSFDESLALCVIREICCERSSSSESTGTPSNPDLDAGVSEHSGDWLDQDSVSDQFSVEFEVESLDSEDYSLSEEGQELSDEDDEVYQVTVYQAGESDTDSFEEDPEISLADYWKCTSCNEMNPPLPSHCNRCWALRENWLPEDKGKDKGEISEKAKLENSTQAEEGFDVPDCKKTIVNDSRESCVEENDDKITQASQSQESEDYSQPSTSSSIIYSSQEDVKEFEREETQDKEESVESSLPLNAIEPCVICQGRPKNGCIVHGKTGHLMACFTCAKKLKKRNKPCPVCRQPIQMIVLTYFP
CSC inhib – cancer stem cell viability inhibitors, primary screen, luminescence; cancer stem cell-like cells viability; inhibition, % at 7.5 µM; 300,000 tested, 1.1% active; in the data active means inhibition above about 75%; inconclusive means no clear call, values can overlap the other calls; tested in HMLE shEcad cells
aSyn 5UTR inh – MLPCN primary screen, SNCA 5' untranslated region. alpha-synuclein 5'UTR reporter, inhibitor activity. inhibition, % (tested at 7.5 µM). 300,000 tested, 0.82% active; in the data active means inhibition above about 60%; inconclusive means no clear call, values can overlap the other calls;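 further: H4 neuroglioblastoma cells stably carrying SNCA 5'UTR luciferase fusion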
697 NFkB conf – PMA/ionomycin-induced NF-kB reporter inhibitors, 697 retest, confirmation, B-cell NF-kB inhibitor project, cell-based, luminescence, single concentration; shares compounds with 697 NFkB inh; 697 B-cell NF-kB luciferase, 16 h; inhibition, % at 4 µM; 2,000 tested, 35% active; AID 449746, 2010; in the data active means inhibition mostly above about 28%, no sharp cut-off; inactive means mostly below about 22%
A number is an active result; 0 = inactive; ? = inconclusive; - = not tested or not shown.

SMILES	Jurkat NFkB inh	697 NFkB inh	Gli-Sufu block	Mdm2 MdmX PPI	CSC inhib	aSyn 5UTR inh	697 NFkB conf
C=CCN1C(=O)c2ccccc2NC1c1ccc(Br)s1 (stereo not drawn)	0	0	0	0	0	0	-
COc1ccc(OC)c(S(=O)(=O)Nc2ccc(-c3ccc4nncn4n3)cc2)c1	0	35	0	0	0	0	0
CC(C)CC(=O)Nc1nc(-c2ccc(S(=O)(=O)N3CCOCC3)cc2)cs1	0	0	0	0	-	0	-
COc1cccc(CNC(=O)COC(=O)c2cc([N+](=O)[O-])ccc2N2CCCC2)c1	0	0	0	0	-	-	-
COc1ccc(C(CNC(=O)c2ccc(S(=O)(=O)N3CCCC3)cc2)N(C)C)cc1OC (stereo not drawn)	0	0	0	0	-	0	-
Cc1ccc(-c2cc(C(=O)Nc3cnn(C45CC6CC(CC(C6)C4)C5)c3)no2)cc1	0	0	0	0	0	0	-
COc1ccc(C(CNC(=O)c2cccc(S(=O)(=O)Nc3ccc(F)cc3)c2)N2CCCCC2)cc1 (stereo not drawn)	-	-	0	-	-	-	-
O=C(c1ccco1)N1CCN(C(=O)c2cn(-c3ccccc3)nc2-c2ccccc2)CC1	0	0	0	0	0	-	-
CCOc1ccc(-c2cc(CCCC(=O)NCCCOC)no2)cc1	0	53	0	0	-	87	32
COc1cc(-c2cc(-c3nnco3)c3ccccc3n2)cc(OC)c1OC	0	41	0	0	0	0	0
CC(C)(C)c1cc(N2CCOCC2)n2ncc(-c3ccc(Cl)cc3)c2n1	0	0	0	0	0	0	-
O=C(O)c1ccc(-c2ccccc2)[nH]1	0	0	0	0	0	0	-
Cc1c(CCC(=O)N[C@@H](C)C(=O)O)c(=O)oc2cc3oc4c(c3cc12)CCCC4	0	41	0	0	0	71	0
Cc1ccccc1NC(=O)C1CCN(c2cc(-c3ccccc3)nc3ncnn23)CC1	0	0	0	0	0	0	-
Cc1ccc(C(=O)CSc2nnc(COc3cccc(C)c3)o2)cc1	0	49	0	0	0	0	57
c1ccc(-c2cn3ccccc3n2)cc1	-	-	0	-	-	-	-
COc1cc(C2NC(=O)NC(C)=C2C(=O)OC(C)(C)C)ccc1OCC(=O)O (stereo not drawn)	0	40.1	0	0	0	0	0
FC(F)(F)c1cccc(-c2ccn3ncnc3n2)c1	0	0	0	0	0	0	-
Cn1c(SCCCC(=O)c2ccc(Br)cc2)nnc1-c1ccncc1	0	0	0	0	0	0	-
Cc1ccc(/C=N/NC(=O)CCn2nc(C)cc2C)c(C)c1	0	0	-	0	0	0	-
CC1CCCC(C)N1C(=O)COC(=O)CSc1ccc(C(N)=O)cc1[N+](=O)[O-] (stereo not drawn)	0	35	0	0	0	0	0
COc1cc(/C(C)=N\NC(N)=S)cc(OC)c1OC	0	40	0	0	0	0	41
CSCCC(NC(=O)OC(C)(C)C)C(=O)Oc1ccc2c(=O)c(-c3ccc4c(c3)OCCO4)coc2c1 (stereo not drawn)	0	0	0	0	0	-	0
CC1=CC(C)(C)Nc2ccc(OS(=O)(=O)c3ccc(C)cc3)cc21	0	0	0	0	0	0	-
CCN(CC)c1ccc(/C=C2/C(=O)ON=C2C)cc1	0	40	0	0	0	0	36
SMILES	Jurkat NFkB inh	697 NFkB inh	Gli-Sufu block	Mdm2 MdmX PPI	CSC inhib	aSyn 5UTR inh	697 NFkB conf
Cc1ccc(/C=C2\SC(=S)N(CCCC(=O)Nc3cc(C)on3)C2=O)cc1	0	53	0	0	0	?	59
CCOc1cc(/C=N\Nc2nc(Nc3ccccc3)nc(N3CCOCC3)n2)ccc1OC(=O)c1ccco1	0	59.0	0	0	0	0	46.1
c1ccc(CNc2ccc3ccccc3n2)nc1	0	0	0	0	0	0	0
Cc1cc(C)nc(Nc2cccc(Cl)c2)n1	0	0	0	0	0	0	-
Cc1cc(C)c2nc(NC(=O)[C@@H](NC(=O)c3cccc(S(=O)(=O)N4CCOCC4)c3)C(C)C)sc2c1	0	54	0	0	0	0	54
Cc1ccc(CSCCNC(=O)c2ccc(NS(C)(=O)=O)cc2)cc1	0	36	0	0	0	0	0
CC(C)c1nnc(NC(=O)CCC(=O)NC2CC2)s1	0	0	0	0	0	0	-
Cc1ccc2oc(-c3ccc(NC(=O)CC(C)C)cc3)nc2c1	0	0	0	0	0	0	0
CCOc1ncccc1C(=O)Nc1nnc(C2CC2)s1	0	39	0	0	-	0	0
Cn1ccs/c1=N\C(=O)Nc1cccc(Cl)c1	0	0	0	0	0	0	-
CN(C(=O)c1ccoc1)c1ccc2ccccc2c1	0	0	0	0	-	0	-
Cc1c(CCC(=O)N2CCC(C(=O)O)CC2)c(=O)oc2cc3oc4c(c3cc12)CCCC4	0	49	0	0	0	74	47
CNS(=O)(=O)c1cccc(C(=O)OCC(=O)N2c3ccccc3CC2C)c1 (stereo not drawn)	0	36	0	0	0	0	0
CCOc1cc(/C=N/O)ccc1OCc1ccc(F)cc1	0	0	0	0	0	0	-
Cc1ccc(NC(=O)N/C=C/c2ccco2)cc1	0	0	0	0	0	0	-
OCCC1CN(CCCc2ccccc2)CCN1Cc1ccc(F)cc1 (stereo not drawn)	0	0	0	0	0	0	-
CCN1C(=O)/C(=C\c2ccncc2)SC1=S	0	0	0	0	0	0	-
Cc1c(CCC(=O)N2CCC(C(=O)O)(c3ccccc3)CC2)c(=O)oc2cc3oc4c(c3cc12)CCCC4	0	53	0	0	0	67	37
C=CCNC(=S)NNC(=O)c1ccc(OCCC)cc1	0	0	0	0	0	0	-
CC1CCCC(C)N1C(=O)COC(=O)/C=C/c1ccc(Br)o1 (stereo not drawn)	0	0	0	0	0	-	-
COc1ccc(N2CCN(C(=O)c3ccc4ccccc4n3)CC2)cc1	0	0	0	0	0	0	-
CCOc1ccc(CSCCNC(=S)Nc2ccc(OC)cc2)cc1	0	0	0	0	0	0	-
CN(C)S(=O)(=O)c1cccc(NC(=O)COc2ccccc2C(=O)NCc2ccccc2)c1	0	0	0	0	-	-	-
